# Data published in PubChem BioAssay (NCI).
# The panel holds about 83,000 compounds, 20% with a hit somewhere; the sample as a whole holds those more often.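 Negative percent growth values reflect cell death: -40 means 40% of the cells present at the start died, and -100 means all died.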 A number with no mark means an inactive call. The source made the active and inactive calls. Rule for the calls: active = growth percent below 10; inactive = the rest.
# Experiments:
# Assay in all cases: NCI-60 one-dose screen, 48 h (100 = growth as untreated, 0 = no growth, -100 = all killed)
# Conditions in all cases: 10 µM unless noted
# DU-145 prostate = test system: DU-145 prostate
# K-562 leukemia = test system: K-562 leukemia
# MALME-3M melanoma = test system: MALME-3M melanoma
# MDA-MB-231 breast = test system: MDA-MB-231 breast
# RXF 393 renal = test system: RXF 393 renal
# SF-268 CNS = test system: SF-268 CNS
# SF-295 CNS = test system: SF-295 CNS
# SF-539 CNS = test system: SF-539 CNS
# UACC-257 melanoma = test system: UACC-257 melanoma
# M14 melanoma = test system: M14 melanoma
# HCT-15 colon = test system: HCT-15 colon
# HT29 colon = test system: HT29 colon
# SNB-75 CNS = test system: SNB-75 CNS
# SNB-19 CNS = test system: SNB-19 CNS
# U251 CNS = test system: U251 CNS
# PC-3 prostate = test system: PC-3 prostate
# SK-MEL-5 melanoma = test system: SK-MEL-5 melanoma
# UACC-62 melanoma = test system: UACC-62 melanoma
# LOX IMVI melanoma = test system: LOX IMVI melanoma
# SK-MEL-28 melanoma = test system: SK-MEL-28 melanoma
SMILES,growth (DU-145 prostate),growth (K-562 leukemia),growth (MALME-3M melanoma),growth (MDA-MB-231 breast),growth (RXF 393 renal),growth (SF-268 CNS),growth (SF-295 CNS),growth (SF-539 CNS),growth (UACC-257 melanoma),growth (M14 melanoma),growth (HCT-15 colon),growth (HT29 colon),growth (SNB-75 CNS),growth (SNB-19 CNS),growth (U251 CNS),growth (PC-3 prostate),growth (SK-MEL-5 melanoma),growth (UACC-62 melanoma),growth (LOX IMVI melanoma),growth (SK-MEL-28 melanoma)
COc1ccc2c(c1)sc1nc(-c3ccc(N(C)C)cc3)cn12,103%,80%,112%,122%,114%,93.1%,98.7%,99.4%,95.8%,103%,116%,113%,162%,95.3%,98.3%,60.6%,108%,104%,113%,144%
CC[C@H]1CN2CCc3cc(OC)c(OC)cc3C2C[C@@H]1CC1NCCc2cc(OC)c(OC)cc21 (stereo not given in full),-31.6% (active),-6.17% (active),-58.1% (active),-45.5% (active),-42.9% (active),-25.6% (active),-29.2% (active),-59.7% (active),-27.8% (active),-82.9% (active),-18% (active),-14.5% (active),-52.2% (active),-6.47% (active),-10.2% (active),-12% (active),-88.7% (active),-82% (active),-27.8% (active),-14.4% (active)
COc1ccc2c(c1)sc1nc(-c3ccc(Br)cc3)cn12,115%,90.9%,109%,89.6%,109%,118%,89.2%,105%,101%,103%,110%,108%,112%,115%,99.5%,101%,76.4%,86.2%,99.1%,112%
CCC(C)C1NC(=O)C(CCNCS(=O)(=O)O)NC(=O)C(NC(=O)C(CCNCS(=O)(=O)O)NC(=O)C(NC(=O)C(CCNCS(=O)(=O)O)NC(=O)CCCCC(C)C)C(C)O)CCNC(=O)C(C(C)O)NC(=O)C(CCNCS(=O)(=O)O)NC(=O)C(CCNCS(=O)(=O)O)NC(=O)C(C(C)CC)NC1=O (stereo not given),117%,20.2%,48.9%,51.9%,47.4%,72.9%,86.6%,27.3%,84.3%,34.7%,99.6%,17.3%,48.5%,54.9%,33.3%,61.6%,4.4% (active),47.5%,48.8%,49.8%
N#Cc1c(NC(=O)c2ccco2)[n+]([O-])c2ccccc2[n+]1[O-],95.5%,84.9%,112%,96.1%,95.5%,110%,107%,84.4%,102%,104%,116%,109%,104%,96.8%,106%,130%,91%,81%,98.3%,104%
Cc1ccc(N/N=C(/C(=O)c2ccc(Cl)cc2)c2nc(C)cc(=O)[nH]2)cc1,102%,91.7%,126%,95.9%,40.7%,107%,90%,85.3%,105%,82.7%,111%,111%,116%,104%,103%,95%,82.5%,90.8%,92.6%,118%
NC(=N\N=C/Cc1ccccc1)/C(N)=N\N=C\Cc1ccccc1,101%,103%,144%,97.7%,121%,94%,108%,93%,101%,105%,94.9%,120%,98.5%,96.6%,106%,101%,107%,96.1%,96.8%,120%
NS(=O)(=O)c1ccc(-n2ncc3c(NC4CCCCC4)ncnc32)cc1,100%,54.4%,108%,85.9%,13.4%,116%,48.9%,90.9%,79.6%,98.2%,86.4%,81.9%,113%,94.1%,96.3%,92.9%,88.1%,97.2%,80.8%,98%
CCCc1n(Cc2ccc3ccccc3c2)cc[n+]1Cc1ccc2ccccc2c1,20.3%,2.49% (active),-49.6% (active),-80.1% (active),-30.4% (active),7.55% (active),-1.49% (active),1.21% (active),-33.6% (active),-28.4% (active),53.8%,-22.5% (active),-13.9% (active),-7.08% (active),0.776% (active),-2.89% (active),-98.1% (active),-67.2% (active),-84.3% (active),-40.3% (active)
C=CCN(/C=C/CN(CC=C)CC=C)CC=C,110%,100%,102%,90.4%,111%,105%,84.3%,99.7%,108%,103%,100%,100%,85.8%,97.8%,97.3%,89.4%,109%,101%,103%,98.5%
COc1cccc2c1C(=O)c1c(O)c3c(c(O)c1C2=O)C[C@@](O)(C(C)=O)C[C@@H]3O[C@H]1C[C@H](N)[C@H](O)[C@H](C)O1,1.62% (active),-4.44% (active),-70.7% (active),-14.6% (active),-65.1% (active),-43.8% (active),-30.8% (active),-43.1% (active),-47.3% (active),-86.5% (active),7.88% (active),-13.5% (active),-91.4% (active),2.11% (active),0.281% (active),-26.3% (active),-100% (active),-65.8% (active),-35% (active),-44.5% (active)
Cn1cnc([N+](=O)[O-])c1Sc1nc(N)nc2nc[nH]c12,25.7%,4.56% (active),68.8%,29.6%,44.8%,29%,-2.69% (active),16.4%,45.3%,14.4%,50.3%,47.2%,31.3%,101%,63.6%,56.2%,79.3%,7.35% (active),6.74% (active),84.4%
O=C(CSc1ncc(-c2ccccc2)n1-c1ccccc1)Nc1ccc(-c2nc3ccccc3s2)cc1,68.4%,70.7%,17%,95.4%,93.2%,54.3%,96.4%,59.8%,48.8%,72.8%,69%,38.1%,103%,90.4%,24.7%,80%,75.7%,87.3%,63.5%,80%
ICCC(c1ccccc1)(c1ccccc1)c1ccccc1,79.1%,-9.2% (active),-43.4% (active),41.7%,28.4%,62.7%,51.3%,10.6%,-62.8% (active),-76.2% (active),27.7%,2.63% (active),50.3%,65.3%,23%,49.4%,-49.5% (active),-35.3% (active),16.3%,-70% (active)
C#C[C@]1(O)CCC2C3CCc4cc(O)ccc4C3CC[C@@]21C (stereo not given in full),60.8%,12.7%,43%,66.7%,51.5%,47.7%,22.6%,21%,75.2%,20.4%,31.9%,11.7%,38.8%,53.1%,32.2%,64.9%,8.95% (active),30.5%,41.8%,59.2%
